High-throughput results (PubChem BioAssay)
Rows were chosen to be rich in hits. Some 3.6% of all compounds tested hit in one or more screens of this group.
mHTT-CaM PPI inh = mHTT-calmodulin interaction abrogation | P42858 | AlphaScreen His-mHTT/GST-CaM binding, luminescence | inhibition, % at 15 µM | 190,000 tested, 3.6% active | AID 1671202;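 further: 0% = both proteins with DMSO and 100% = one protein alone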
Pf apPOL inh = Pf-apPOL DNA polymerase inhibition. inhibition, % at 10 µM. AID 1794808. 210,000 tested, 0.25% active. Recombinant Pf-apPOL, molecular beacon fluorescence, 1.5 h
Numbers without * were called inactive; i = inactive; . = no result given. No stated cut-off is given here; in the data, active means inhibition above about 50%; inactive means the rest.

SMILES	mHTT-CaM PPI inh	Pf apPOL inh
CN(C)CCNC(=O)CN1N=C(c2ccc(Cl)cc2)CCC1=O	-6.0	-12.4
COc1ccc(C2CC(C3C(=O)c4ccccc4C3=O)=NN2)cc1 (stereo not given)	100.0*	-1.2
Cc1ccc(C(=O)O)cc1NC(=O)CN1C(=O)c2ccccc2C1=O	3.0	-4.9
CC1CN(C(=O)CCC2CCCC2)CC1c1nc(-c2ccccc2)no1 (stereo not given)	5.0	-7.8
Cc1cc2c3c(c(Br)cc(S(=O)(=O)O)c3n1)C(=O)c1ccccc1-2	99.0*	1.8
O=C(CSc1nc2c(c(=O)n1-c1ccccc1)SCC2)Nc1ccc([N+](=O)[O-])cc1	2.0	-0.8
Cn1nccc1NC(=S)Nc1ccc(Cl)cc1	.	-7.7
O=C(CSc1ncccn1)Nc1nccs1	-17.3	-0.6
O=C(c1ccccc1)c1cc(Cl)cc2c1NC(C(=O)O)C1CC=CC21 (stereo not given)	5.7	-1.1
CN(C1CCCCC1)S(=O)(=O)c1ccc(C(=O)Nc2nnc(-c3ccc(F)cc3)o2)cc1	3.0	-52.5
Cc1cc(C)c2ccc(C=O)nc2c1O	68.8*	-11.0
O=C(Nc1cccnc1)C1C(c2ccccc2)C1(Cl)Cl (stereo not given)	-7.0	-2.9
O=C(c1ccccc1O)N1N=C(c2cccc(Br)c2)CC1(O)C(F)(F)F (stereo not given)	49.0	2.1
O=C(C1CCC1)N1CCN(C2=NN=C(c3cccs3)CS2)CC1	77.8*	-4.6
O=C(C1CCCCC1)N1CCN(c2cccc3[nH]ccc23)CC1	.	-1.2
O=C(c1c[nH]c2ccccc12)N1CCC2(CC1)NC(=O)N(Cc1ccc(F)cc1)C2=O	58.1*	-5.1
COc1ccc(-n2c(C)ccc2C)cc1Cl	61.6*	-5.6
COc1cc(/C=C2\C(=O)NN(c3ccc(C)c(Cl)c3)C2=O)cc(OC)c1OC	33.0	-4.1
CC1CCN(S(=O)(=O)c2cccn(CC#N)c2=O)CC1	-6.3	-0.7
CCCNc1cc(N2CCC(CCC(=O)NCc3cccc(F)c3)CC2)ncn1	-0.3	-4.7
CC(=O)c1ccc(-c2c([C@H]3[C@@H]4C=CCC[C@@]4(C)C(=O)N3Cc3ccccc3)ccc3ccccc23)cc1	100.6*	-5.0
COC(=O)c1cnc2nc(C)ccc2c1Nc1ccc(C)c(Cl)c1	77.7*	-0.4
COc1ccc(NC(=O)C2CC(=O)N(C)C(=Nc3ccc(Cl)c(Cl)c3)S2)cc1 (stereo not given)	85.0*	1.1
C=CCSc1nnc2c(n1)OC(c1ccc(OC)cc1)N(C(C)=O)c1ccccc1-2 (stereo not given)	37.0	1.6
COC(=O)c1cnc2nc(C)ccc2c1Nc1ccc(Br)cc1C	93.9*	-14.7
SMILES	mHTT-CaM PPI inh	Pf apPOL inh
Cc1cc(F)ccc1NC(=O)Cc1nnc(-c2ccc3ncccc3c2)o1	1.7	-3.4
CC(=NOCC(=O)ON=C(N)COc1cccc(Cl)c1)c1ccc(Cl)cc1	.	-5.6
CC1CC(=O)N(c2ccc(NC3CCCc4ccccc43)c([N+](=O)[O-])c2)C1=O (stereo not given)	32.0	-24.2
COc1cccc(C2C3=C(Nc4ncnn42)c2ccccc2OC3c2ccccc2Cl)c1 (stereo not given)	58.0*	-8.3
O=C1C=C(c2ccc(Cl)cc2)C(=O)N1c1ccccc1Cl	62.0*	-2.8
CCc1nnc(NC(=O)COc2ccc(C)cc2)s1	1.4	-3.6
CC(C)(C)NC(=S)NC1CCCCC1	.	0.2
COc1cc(/C=C(\C#N)c2nc3ccccc3[nH]2)cc(OC)c1O	43.0	-1.3
Cc1ccc(C2CC(C(F)(F)F)n3nc(C(=O)Nc4cccnc4)cc3N2)cc1 (stereo not given)	8.0	-1.5
NC(=NOC(=O)Nc1csc(-c2cccc(Cl)c2Cl)n1)c1ccc(C(F)(F)F)cc1	.	-16.8
N=c1c2c(-c3ccccc3)c(-c3ccccc3)n(Cc3ccco3)c2ncn1Cc1ccco1	99.0*	-1.6
Cc1ccc[n+](C2C(c3ccc([N+](=O)[O-])cc3)C(C#N)=C(S)NC2(O)C2CC2)c1 (stereo not given)	84.0*	-0.8
CC1(C)CC(=O)C2=C(C1)NC1=C(C(=O)c3ccccc31)C2c1cc(Br)ccc1O (stereo not given)	56.0*	2.4
CC(C)CN1CCN(C(=O)c2ccc3ncnc(N4CCCCC4)c3c2)CC1	22.2	-0.7
COc1cc2c(cc1OC)C(C(=O)Nc1cc(C)ccn1)C1c3ccccc3CCN1C2=O (stereo not given)	69.0*	-1.0
Cc1nnc(N2C(=O)c3ccc([N+](=O)[O-])cc3C2=O)s1	3.0	-4.9
CC1CCCCC1NC(=O)C1(S(=O)(=O)c2ccc(Cl)cc2)CC1 (stereo not given)	-8.0	-0.8
NC(=O)c1cc(-c2ccccc2)sc1NC(=O)c1cccs1	8.8	3.6
Fc1ccc(NCc2cccnc2)cc1Cl	9.2	0.7
COc1ccc(S(=O)(=O)NCCC23CC4CC(CC(C4)C2)C3)cc1OC	3.1	4.8
Cc1ccc(C(=O)Nc2nnc(SCC(=O)Nc3ccc(F)cc3)s2)cc1	-2.2	0.6
Cn1cc(C(=O)Nc2ccc3c(c2)CCC3)c2ccccc2c1=O	50.0*	2.3
Cc1ccc(C(=O)Nc2ccc(Cl)c(-c3nc4ncccc4o3)c2)cc1	47.3	-2.5
CCC1Oc2ccc(C)cc2N(CC(=O)NCc2cccnc2)C1=O (stereo not given)	-5.0	-7.4
Cc1ccc(NC(=O)Cc2nc(-c3ccccc3)n[nH]2)cc1C	-3.2	-3.1
SMILES	mHTT-CaM PPI inh	Pf apPOL inh
CCN(CC)CCC(c1ccc(N(C)C)cc1)c1c(OC)cc(OC)c2c(C)cc(=O)oc12 (stereo not given)	94.5*	-0.9
CC(=O)NS(=O)(=O)c1ccc(NC(=O)COc2ccc(Cl)cc2Cl)cc1	-0.6	-15.5
COc1cc(/C=c2\sc3nc4ccccc4n3c2=O)ccc1OCc1nn[nH]n1	20.0	-1.9
COc1cc(C=Nc2cccc3c(=O)[nH][nH]c(=O)c23)c([N+](=O)[O-])cc1OC	13.0	-0.6
COc1ccc(C2=NN(C(=O)CN3CCOCC3)C(c3ccc(F)cc3)C2)cc1 (stereo not given)	40.4	-3.7
O=C(Nc1ccc(N2CCCN(C(=O)C3CC3)CC2)cc1)c1cc(-c2ccccc2)on1	12.8	-3.5
Cc1ccc(NC(=O)Nc2ccc3c(c2)CCN3S(C)(=O)=O)c(C)c1	5.0	0.7
COc1ccc(C2SCCN2S(=O)(=O)c2ccc(OC)cc2)cc1 (stereo not given)	-5.0	-1.7
CC(C)(C)n1nc2c(c1NC(=O)c1ccc([N+](=O)[O-])cc1)CSC2	66.0*	3.8
O=S(=O)(NC1CCCCC1)c1ccc2[nH]c3c(c2c1)CCCC3	86.7*	-4.9
COc1cc(C2C(=C(O)c3ccccc3)C(=O)C(=O)N2CCCn2ccnc2)cc(OC)c1OC (stereo not given)	-1.7	4.4
CCOc1ccc(N2CC(c3nnc(NC(=O)c4ccc(C(C)(C)C)cc4)o3)CC2=O)cc1 (stereo not given)	24.5	-5.3
COc1ccc(S(=O)(=O)N2CCN(c3ccc(N4CCCC4)nn3)CC2)cc1Cl	72.2*	-2.6
CC(C)C(C(=O)O)N1C(=O)C(=Cc2cccc(Br)c2)SC1=S (stereo not given)	58.8*	-30.9
CC(C)(C)n1nc2c(c1NC(=O)c1cccc(Cl)c1)CSC2	39.0	-6.8
Cc1cccc[n+]1C1C(c2ccc([N+](=O)[O-])cc2)C(C#N)=C(C(C#N)C#N)NC1(O)C1CC1 (stereo not given)	1.0	-0.6
c1cc2c(cc1CN1CCc3nc(Nc4ccc5c(c4)OCCO5)ncc3C1)OCCO2	70.8*	-0.8
O=c1c2c([nH]c3ccccc13)CCCC2	.	3.6
COc1cc(C=Nc2ccc(Nc3ccccc3)cc2)cc(OC)c1OC	76.0*	-2.3
c1ccc(Oc2nc(N3CCCCC3)nc3c2CN(Cc2cccnc2)CC3)cc1	52.8*	-2.5
